Measurements as given in PubChem BioAssay (NCI).
Where “and” joins values, the source holds several entries; their conditions need not be identical. Equal entries are not always repeated. About 83,000 compounds went through this panel and 20% of them were active in at least one assay; those are over-represented in the sample as a whole.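 How to read the values: 0–100, growth inhibition (40 = 60% inhibited); 0, no net growth; -100 to 0, cell death (-40 = 40% of starting cells died; -100 = all dead).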 Unmarked numbers belong to inactive results. Calls of active or inactive are those of the source. The calls were made as follows: active = growth percent below 10; inactive = the rest.

Assays:
Experiment in all cases: NCI-60 one-dose screen, 48 h (100 = growth as untreated, 0 = no growth, -100 = all killed)
Settings in all cases: 10 µM unless noted
[1] = system: MOLT-4 leukemia
[2] = system: SR leukemia
[3] = system: RPMI-8226 leukemia
[4] = system: OVCAR-5 ovarian
[5] = system: OVCAR-4 ovarian
[6] = system: SK-OV-3 ovarian
[7] = system: IGROV1 ovarian
[8] = system: OVCAR-3 ovarian
[9] = system: HS 578T breast
[10] = system: NCI/ADR-RES ovarian
[11] = system: T-47D breast
[12] = system: BT-549 breast
[13] = system: MDA-MB-435 melanoma
[14] = system: SW-620 colon
[15] = system: MCF7 breast
[16] = system: HCT-116 colon
[17] = system: HCC-2998 colon
[18] = system: KM12 colon

Structure (SMILES): O=C(NC1=NCC[Se]1)c1ccccc1O
- growth [1]: 30.3%
- growth [2]: 19%
- growth [3]: 64.8%
- growth [4]: 53.3%
- growth [5]: 71.1%
- growth [6]: 135%
- growth [7]: -8.34% (active)
- growth [8]: 69.8%
- growth [9]: 35.5%
- growth [10]: 21.5%
- growth [11]: 79.4%
- growth [12]: 82.1%
- growth [13]: 48.3%
- growth [14]: 72.9%
- growth [15]: 51.4%
- growth [16]: 20.3%
- growth [17]: 90%
- growth [18]: 71.5%

Structure (SMILES): CCCC(C)SP(=S)(SC(C)CCC)SC(C)CCC (centres undefined)
- growth [1]: 110%
- growth [2]: 110%
- growth [3]: 105%
- growth [4]: 112%
- growth [5]: 110%
- growth [6]: 108%
- growth [7]: 109%
- growth [8]: 98.5%
- growth [9]: 108%
- growth [10]: 99.9%
- growth [11]: 100%
- growth [12]: 99.8%
- growth [13]: 97.3%
- growth [14]: 91.7%
- growth [15]: 95.1%
- growth [16]: 101%
- growth [17]: 91.5%
- growth [18]: 97.3%

Structure (SMILES): C[N+]1(CC#CC[N+]2(C)CCCC2)CCCC1
- growth [1]: 103%
- growth [2]: 96.7%
- growth [3]: 109%
- growth [4]: 101%
- growth [5]: 105%
- growth [6]: 98.3%
- growth [7]: 105%
- growth [8]: 102%
- growth [9]: 107%
- growth [10]: 102%
- growth [11]: 108%
- growth [12]: 101%
- growth [13]: 104%
- growth [14]: 107%
- growth [15]: 95.5%
- growth [16]: 98.4%
- growth [17]: 110%
- growth [18]: 102%

Structure (SMILES): Cc1ccc(NC2=N[C@]34CC(=O)CC[C@]3(C)[C@H]3CC[C@]5(C)C(=O)CC[C@H]5[C@@H]3C[C@@H]4S2)c(C)c1
- growth [1]: -0.311% (active)
- growth [2]: -0.627% (active)
- growth [3]: -3.52% (active)
- growth [4]: 59.1%
- growth [5]: 59.6%
- growth [6]: 78.5%
- growth [7]: 17.7%
- growth [8]: -6.33% (active)
- growth [9]: 45.3%
- growth [10]: 53.4%
- growth [11]: 41.8%
- growth [12]: 2.85% (active)
- growth [13]: 16.9%
- growth [14]: 4.35% (active)
- growth [15]: 18.2%
- growth [16]: -27.3% (active)
- growth [17]: 84.5%
- growth [18]: 44.5%

Structure (SMILES): CCCCOCCOP(=O)(OCCOCCCC)OCCOCCCC
- growth [1]: 92.3%
- growth [2]: 98.9%
- growth [3]: 115%
- growth [4]: 105%
- growth [5]: 114%
- growth [6]: 101%
- growth [7]: 119%
- growth [8]: 118%
- growth [9]: 95.5%
- growth [10]: 99.7%
- growth [12]: 114%
- growth [13]: 101%
- growth [14]: 93.3%
- growth [15]: 105%
- growth [16]: 115%
- growth [17]: 102%
- growth [18]: 120%

Structure (SMILES): O=C(NCCCN1CC1)Nc1cccc2ccccc12
- growth [1]: 103% and 83.7%
- growth [2]: 102% and 87.1%
- growth [3]: 100% and 88.4%
- growth [4]: 105% and 113%
- growth [5]: 105% and 114%
- growth [6]: 101% and 95.8%
- growth [7]: 87.5% and 86.9%
- growth [8]: 109% and 113%
- growth [9]: 96.2% and 106%
- growth [10]: 101%
- growth [11]: 86.4%
- growth [12]: 90.3% and 105%
- growth [13]: 108% and 88%
- growth [15]: 82% and 77.9%
- growth [16]: 98.1% and 94.2%
- growth [17]: 97.9% and 93.4%
- growth [18]: 103% and 102%

Structure (SMILES): NC(N)=NC(N)=Nc1ccc(Cl)cc1
- growth [1]: 93.3%
- growth [2]: 94.9%
- growth [3]: 94.2%
- growth [4]: 92.1%
- growth [5]: 96.3%
- growth [6]: 110%
- growth [7]: 116%
- growth [8]: 105%
- growth [10]: 113%
- growth [11]: 109%
- growth [12]: 104%
- growth [13]: 101%
- growth [14]: 102%
- growth [15]: 103%
- growth [16]: 109%
- growth [17]: 107%
- growth [18]: 112%

Structure (SMILES): Cc1cc(N(CCCl)CCCl)ccc1/C=N\NC(=O)c1cccnc1
- growth [1]: 49.6% and 60.5%
- growth [2]: 23.4% and 54.5%
- growth [3]: 85.7% and 86.1%
- growth [4]: 33.9% and 74%
- growth [5]: 93.2% and 80.5%
- growth [6]: 74.2% and 102%
- growth [7]: 79.9% and 82.6%
- growth [8]: 104% and 101%
- growth [9]: 98.3% and 103%
- growth [10]: 81.6% and 82.4%
- growth [13]: 91.3% and 88.1%
- growth [14]: 91.4%
- growth [15]: 50.4% and 59.7%
- growth [16]: 84% and 79.2%
- growth [17]: 97.1% and 102%
- growth [18]: 104% and 95.1%
